# In PubChem BioAssay AID1851 (National Center for Advancing Translational Sciences (NCATS), 2009):
# About 5,700 (36%) of roughly 16,000 compounds were called active. Not shown: some 24% with an inconclusive outcome. The list shows a part of the results. Values without a mark were called inactive. Calls come from the whole dose curve; as a rule, active = well fitted curve in the direction sought with a large enough effect; inconclusive = small, poorly fitted or top-dose-only effect, or effect the other way; inactive = no such curve, though single readings can be large or run the other way.
# Biological target: Cytochrome P450 1A2 (Homo sapiens) (UniProt P05177)
# Assay: Cytochrome panel assay with activity outcomes
# Settings: recombinant CYP, pro-luciferin dealkylation, luminescence, p450-cyp1a2; series mostly up to 57.1 µM; activity, negative = inhibition: at the top concentration
# % is set by controls: 0 for no effect and ±100 for the full control effect.
# Chain of Cytochrome P450 1A2 (Homo sapiens) (P05177 whole entry, looked up): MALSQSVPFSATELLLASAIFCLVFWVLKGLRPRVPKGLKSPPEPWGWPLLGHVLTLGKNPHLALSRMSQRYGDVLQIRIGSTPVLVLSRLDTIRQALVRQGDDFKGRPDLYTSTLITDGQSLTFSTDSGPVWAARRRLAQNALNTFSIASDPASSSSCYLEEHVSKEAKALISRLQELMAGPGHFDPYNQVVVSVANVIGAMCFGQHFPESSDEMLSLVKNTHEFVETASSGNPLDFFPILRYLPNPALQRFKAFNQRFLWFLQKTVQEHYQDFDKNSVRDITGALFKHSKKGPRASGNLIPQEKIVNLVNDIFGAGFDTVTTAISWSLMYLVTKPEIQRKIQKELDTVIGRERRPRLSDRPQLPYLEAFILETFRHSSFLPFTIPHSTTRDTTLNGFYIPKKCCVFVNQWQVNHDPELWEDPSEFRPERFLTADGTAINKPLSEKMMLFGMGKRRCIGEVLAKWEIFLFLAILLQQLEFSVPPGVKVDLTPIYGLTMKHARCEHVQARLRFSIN
SMILES,"activity, negative = inhibition",AC50
COc1ccc(NC(=O)CC#N)cc1OC,,15.8 µM (active)
Cc1cc(N2C(=O)C(O)=C(C(=O)c3ccco3)C2c2ccc(O)cc2)no1 (stereo not drawn),-3.33%,
O=C(CN1C(=O)c2ccccc2S1(=O)=O)Nc1ccccc1,-18.7%,
C[N+](C)(CCCCCC[N+](C)(C)CCCN1C(=O)c2cccc3cccc(c23)C1=O)CCCN1C(=O)c2cccc3cccc(c23)C1=O,10.6%,
Cc1nc2c(c(-c3ccccc3)c1C#N)C(=O)c1ccccc1-2,,0.2 µM (active)
COc1ccc(CCNC(=O)CC(NS(=O)(=O)c2ccc(NC(C)=O)cc2)C(C)C)cc1OC (stereo not drawn),-6.9%,
CCCCN(CC)S(=O)(=O)c1ccc(C(=O)Nc2nnc(CSC)o2)cc1,-27.9%,
COc1ccc(Nc2ncnc3sc(-c4ccccc4)cc23)cc1,,0.891 µM (active)
O=C(c1cnccn1)N1CCC2(CCCN(c3cccc(-c4ccccc4)c3)C2)CC1,,20 µM (active)
Cn1c(SCC(=O)N2CCN(S(=O)(=O)c3ccccc3)CC2)nc2ccccc21,-17.9%,
CCCCC(=O)OCc1cn(-c2ccc(Cl)cc2)nn1,,0.447 µM (active)
CCOC(=O)CN(c1ccccn1)S(=O)(=O)c1ccccc1,,14.1 µM (active)
O=C(O)CS(=O)c1ccc2c3c(cccc13)C(=O)c1ccccc1-2 (stereo not drawn),,0.0631 µM (active)
COc1ccccc1CN1CCCC2(CCN(C(=O)c3csnn3)CC2)C1,-22.1%,
O=C(Nc1ccccc1)N1CCCC(c2nc(-c3ccc(F)cc3)no2)C1 (stereo not drawn),,25.1 µM (active)
O=c1c(-c2ccc(Cl)cc2)nc2cnc(N3CCOCC3)nc2n1C[C@H]1CCCO1,,2 µM (active)
O=C(COc1ccc(Cl)cc1Cl)N/N=C/CCc1ccccc1,,1 µM (active)
Cc1ccc(C(=O)NC(=S)Nc2cccc3nsnc23)cc1,5.9%,
CCOC(=O)C1CCN(Cc2cnc(Oc3ccc(OC)cc3)s2)CC1,-7.6%,
COCCNc1cc(-c2ccccc2C)ncn1,,15.8 µM (active)
CCN(CC)C(=O)Cn1cc(/C=C(\C#N)C(=O)N2CCN(c3ccccc3)CC2)c2ccccc21,-12.4%,
COc1ccccc1Nc1nc(-c2sc(NC(=O)c3ccc([N+](=O)[O-])cc3)nc2C)cs1,-20.4%,
O=C(c1ccco1)N1CCC[C@@]2(CCN(c3ccncc3)C2)C1,,12.6 µM (active)
O=C(O)c1c2c(c(O)c3c1CN(C1CCCCC1)CO3)OCN(C1CCCCC1)C2,3.18% [at 11.4 µM],

SMILES,"activity, negative = inhibition",AC50
Cc1ccc(C(=O)NC2CCCCCC2)cc1N1CCCC1=O,-22.9%,
Cc1ccccc1NS(=O)(=O)c1ccc2[nH]cc(C(=O)N(C)Cc3ccco3)c(=O)c2c1,,15.8 µM (active)
CCCCNC(=O)C1CC(=O)N(c2ccc(OC)cc2)C1c1ccc(OC)cc1 (stereo not drawn),1.32%,
CCCCN1C(=O)CC(Sc2ccccc2C(=O)O)C1=O (stereo not drawn),-6.77%,
COc1ccc(C(=O)c2ccccc2)cc1Br,,10 µM (active)
CCN(CC)CC[n+]1ccc2c(C)c3[nH]c4ccc(O)cc4c3c(C)c2c1,,3.16 µM (active)
CN1CCCCC1=NCCCn1cnc2c1c(=O)n(C)c(=O)n2C,-12.6%,
C#CCCCO/N=C1/C[C@@H](O)[C@@H](O)[C@@H]2[C@@H]3C(=O)N([C@@H](C)c4ccccc4)C(=O)[C@H]3CC[C@@H]12,-1.14% [at 11.4 µM],
O=C1C=C(NCC2CCCO2)C2(CCCCC2)O1 (stereo not drawn),11.9%,
N#Cc1cc(N)ccc1Sc1ccc(Cl)cc1,,1.78 µM (active)
c1ccc(Nc2ncnc3ccc(-c4cccnc4)cc23)cc1,,0.0794 µM (active)
COc1ccc(NC(=O)N2CC3(CCN(C(=O)c4ccc(OC)cc4)CC3)C2)cc1,,inactive
CN(C(=O)C(Cl)Cl)c1ccc(OC(=O)c2ccco2)cc1,-3.35% [at 25.6 µM],
CC(C)NC(=O)N1CCC2(CC1)CCN(C(=O)c1ccco1)CC2,-8.3%,
C[N+](C)(C)CCOC(=O)CCC(=O)OCC[N+](C)(C)C,-4.51%,
CCNc1ncc2nc(-c3cn(C)c4ccccc34)c(=O)n(C)c2n1,,0.1 µM (active)
Cc1ccc(CNC(=O)CCc2c(C)nc3ncnn3c2C)cc1,-10.8%,
COc1ccc2nc3c(c([Si](C)(C)C(C)(C)C)c2c1)Cn1c-3cccc1=O,,0.794 µM (active)
C[C@H](NC(=O)Cn1cncn1)c1ccccc1,-3.83%,
CC1CCN(C(=O)C2CCN(S(=O)(=O)c3cccc4nonc34)CC2)CC1,-0.137%,
CN(Cc1ccco1)C(=O)C1CCC(=O)N1Cc1ccc(F)cc1 (stereo not drawn),17.4%,
O=C(O)c1sc2cc(C(F)(F)F)cnc2c1-c1ccccc1,-9.27%,
O=C(CCCCCn1c(=S)[nH]c2cc3c(cc2c1=O)OCO3)N1CCN(C2CCCCC2)CC1,-22.2%,
COC(=O)c1cc(OC)c(OC)cc1NC(=O)CSc1ccccc1,,1.78 µM (active)
